Mito fusion yeast = inhibitors of mitochondrial division or activators of mitochondrial fusion; Potency, µM (series often up to 46.1 µM), for the others: at the highest dose growth rescue (activation), hits mostly activators; hit rate 0.23% among 320,000; S. cerevisiae fusion-defective mutant growth rescue, CellTiterGlo 48 h; also: % of control where 0% means no effect; nearly all actives have a fitted effect of over 45% in size
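Temperature-sensitive fusion-defective S. cerevisiae (e.g. fzo1-1, mgm1-5) were grown with compound in YPEG medium (3% ethanol, 3% glycerol) for 48 hours at 37C. Growth rescue was measured as viability by CellTiterGlo luminescence after 10 minutes at ambient.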
Abeta rescue = compounds reversing amyloid beta toxicity in yeast. hit rate 0.063% among 410,000. yeast expressing A-beta42, growth rescue, OD600, 48 h; response scale: 0% DMSO, 100% iron-clioquinol control. AID 1347071. Potency, µM (top dose mostly 46.1 µM), most hits filed as activators; also: nearly all actives have a fitted effect of over 55% in size
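Yeast A-beta toxicity model in growth medium with pinned compounds, 48 h at 30 C; growth read as absorbance at 600 nm. Normalized to FeCl3/clioquinol equimolar mix (positive) and DMSO (negative).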
TDP-43 yeast inh = inhibitors of TDP-43 toxicity in yeast | TDP-43 expressing yeast growth rescue, BacTiter-Glo, 24 h | hit rate 1.8% among 410,000 | Potency, µM (series often up to 46.1 µM), for inactives: at the top dose growth rescue (activation), hits mostly activators; also: % of control where 0% means no effect; nearly all actives have a fitted effect of over 50% in size
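Luminescence from BacTiter-Glo reports growth of TDP-43-expressing yeast after 24 hr at 30 deg C with compound. Cells were raffinose-pregrown to mid-log, then seeded in galactose medium at OD600=0.02.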
FUS suppressor = FUS proteinopathy suppression in yeast | Potency, µM (series often up to 76.6 µM), usual class: activators | hit rate 0.24% among 390,000 | S. cerevisiae FUS-expressing, growth rescue, OD600, 24 h;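 also: plate controls were DMSO vehicle for no effect and reference control for full effect; nearly all actives have a fitted effect of over 55% in size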
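Compound concentration series was pinned onto galactose-induced FUS-expressing yeast seeded at OD 0.005. Plates sat 24hr at 30C; absorbance at 600 nm gave growth. DMSO served as background control.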
aSyn yeast inh = alpha-synuclein toxicity inhibition in yeast | Yeast expressing alpha-synuclein, growth rescue, BacTiter-Glo, 24 h | hit rate 0.14% among 370,000 | Potency, µM (titrated, usually from 46.1 µM), without a hit: at the top dose growth rescue (activation), actives largely listed as activators | AID 652106; also: % of control where 0% means no effect; nearly all actives have a fitted effect of over 65% in size
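Screening used galactose-induced yeast with toxic alpha-synuclein levels, exposed to compound for 24 hr at 30 deg C. Cell growth, read with BacTiter-Glo luminescence, gave the measured signal.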
* marks the source's active call; other numbers are inactive results; i = inactive; u = inconclusive; x = no result shown; [ ] = another dose, or the depositor's remark. An excerpt weighted towards active compounds, which were near 2.2% of everything screened. Calls follow the shape of the dose curve; as a rule, active = well fitted curve in the direction sought with a large enough effect; inconclusive = small, poorly fitted or top-dose-only effect, or another doubt; inactive = no such curve, though single readings can be large; an effect the other way counts as inactive or inconclusive. Potency is read from the fitted curve at half-maximal effect.

SMILES | Mito fusion yeast | Abeta rescue | TDP-43 yeast inh | FUS suppressor | aSyn yeast inh
CN(CC(=O)Nc1ccccc1Br)C(=O)COc1cccc2c1OC(C)(C)C2 | 5% | i | -1% | i | 6%
COc1ccc(-c2cc(-c3ccccc3)nc(-c3ccc4c(c3)NC(=O)CO4)c2)cc1 | 5% | i | 13µM* | i | x
CC(=O)Nc1cc2c(s1)c1cnn(Cc3ccccc3F)c(=O)c1n2C | -6% | x | x | x | x
O=C(NCc1ccccc1)c1nc2ccccc2s1 | -2% | i | 22µM* | i | -19%
COc1cccc(C(=O)Nc2nc(-c3ccccc3)c(-c3ccccc3)o2)c1 | 24% | 16µM* | 20µM* | i | u
COc1ccccc1N1CCN(C(=O)c2ccc(-c3nc4ccccc4s3)o2)CC1 | 18% | i | 22µM* | u | 1%[1.84 µM]
ON=C1c2ccccc2-c2ccc(O)cc21 | x | i | 0% | x | 6%
CCC(=O)Nc1ccc(C)cc1-c1nc2ccccc2n(CC(=O)c2ccc(C)cc2)c1=O | x | i | 5% | i | x
CCN(CC)CCSc1nnc2c3cc(F)ccc3n(C)c2n1 | x | i | -15% | i | x
COc1cc(/C=N/N2CCOCC2)ccc1OCc1ccc(Cl)cc1 | 18% | i | 11µM* | i | -1%
Cc1cc(C)c(C#N)c(Sc2nc(C)c([N+](=O)[O-])c(C)c2C#N)n1 | x | i | 20µM* | i | -14%
OC(c1ccccc1)c1nc(-c2cc3ccccc3o2)cs1 (configuration not stated) | x | i | 14µM* | i | 11%
COc1ccc(N(Cc2cccs2)C(=O)c2ccccc2C)cc1 | x | i | 25% | i | x
CC1=C(C(=O)N(C(C)C)C(C)C)CC(CC(=O)NCC2CCCCC2)C(=O)N1Cc1ccc(C(C)(C)C)cc1 (configuration not stated) | x | x | 37µM* | u | x
CCCOc1ccc(C(=O)NNC(=S)NC(C)=O)cc1 | -26% | u | 11µM* | i | 4µM*
CCCCCCCCN1C(=O)[C@H](CC(=O)NCc2ccc(OC)c(OC)c2)C[C@@]2(C(=O)OCC)CCC=C12 | x | i | 28µM* | u | -5%
CC(C)CCNC(=O)c1ccc(Cn2c(SCC(=O)NC(C)C)nc3ccccc3c2=O)cc1 | x | i | 1% | i | -2%
COc1c(F)cccc1C1=CC(=O)C[C@H](c2ccc(F)cc2)C1 | x | i | 18µM* | i | 5%
Cc1nc(C(=O)NNC(=O)c2ccc(Cl)cc2)cs1 | 7% | i | -2% | i | 2%
Cc1c(Cl)cccc1NC(=S)N=Nc1c(O)n(CN2CCOCC2)c2ccccc12 | u | 22µM* | 15% | i | 1%
CCc1ccc(NC(=O)N2CCOc3ccc(Cl)cc32)cc1 | x | i | 10% | i | x
Cc1ccc(NCSc2ccc(Cl)cc2)cc1 | x | u | 7.1µM* | i | 11%
COCCCNC(=O)Cc1c(C)c2c(cc(C)c3c(C(C)(C)C)coc32)oc1=O | u | i | 4% | 32µM* | -1%
C/C(=N\Nc1cc(N2CCOCC2)ncn1)c1ccc(O)cc1 | -1% | i | 7% | i | 8%
O=C(COc1c(Br)cc(Br)c2cccnc12)N1CCCCC1 | u | i | 15% | i | 7%
SMILES | Mito fusion yeast | Abeta rescue | TDP-43 yeast inh | FUS suppressor | aSyn yeast inh
Cc1cccc(N(C)c2nc3ccccc3c3nnc(C)n23)c1 | x | i | 22µM* | i | x
CCSC(=O)N1c2ccc(OC)cc2C=CC1C#N (configuration not stated) | x | i | 22µM* | x | 4%
O=c1c2c3c(sc2nc2n1CCCCC2)CCCC3 | 11% | i | 13µM* | i | -4%
O=C(c1ccccc1)n1ccn(-c2ccccc2)c1=S | 18% | i | 11µM* | i | -1%
C1=Cc2ccccc2/C1=C\c1cc2c3c(c1)CCCN3CCC2 | x | x | x | x | -6%
Cc1ccc(-c2nc(C)c(CCNC(=O)C(=O)Nc3cc(C)ccc3C)s2)cc1 | x | i | 24% | i | -1%

Compound activity deposited in PubChem BioAssay by National Center for Advancing Translational Sciences (NCATS).
